Test results: ChEMBL document CHEMBL1157539, “Thousands of chemical starting points for antimalarial lead identification” (Nature, 2010)

What was measured:
Format in all cases: functional
Plasmodium falciparum [1] = test: GSK_TCMDC: Inhibition of Plasmodium falciparum 3D7 in whole red blood cells, using parasite LDH activity as an index of growth. Test compounds present at 2uM
Plasmodium falciparum [2] = test: GSK_TCMDC: Inhibition of Plasmodium falciparum Dd2 in whole red blood cells, using parasite LDH activity as an index of growth. Test compounds present at 2uM
HepG2 = test: GSK_TCMDC: Percent inhibition of human HepG2 cell line. Test compounds present at 10uM.

SMILES | Inhibition (Plasmodium falciparum [1]) [%] | Inhibition (Plasmodium falciparum [2]) [%] | Inhibition (HepG2) [%]
O=C(Cc1cccnc1)N(Cc1ccc(-c2ccc(CNCc3cccnc3)cn2)cc1)C1CCN(Cc2ccccc2)CC1.O=C(O)C(F)(F)F | 93 | 6 | 8
Cc1cccn2c(=O)c3cc(C(=O)NC4CCCCC4)c(=N)n(CCCn4ccnc4)c3nc12 | 100 | 8 | 1
CCOc1cc(C)ccc1C1CCN(CCN2CCC(CNC(=O)c3ccc(-c4ccc(C(F)(F)F)cc4)cc3)CC2)CC1 | 98 | 89 | 53
Cc1ccc(C(=O)Nc2ccc(Nc3ccnc4cc(-c5ccccn5)ccc34)cc2O)cc1.Cl | 100 | 100 | 100
CCN1CCN(CCCNc2c3ccccc3nc3ccccc23)CC1.Cl | 100 | 3 | 44
COc1ccc(OCCn2cc(C(=O)c3ccco3)c3ccccc32)cc1 | 98 | 61 | 17
CC(C)NCc1cccc(-c2ccc(NC(=O)c3ccc(C#N)cc3)cc2)c1.O=C(O)C(F)(F)F | 99 | 8 | 15
Cc1cccc2nc(-c3ccc(-c4ccc(CN5CCN(C6CCN(C)CC6)CC5)cc4)cc3)[nH]c12.O=C(O)C(F)(F)F | 100 | 100 | 99
CC(C)CCNC(=N)c1ccc(OCCCCCOc2ccc(C(=N)NCCC(C)C)cc2)cc1.Cl | 98 | 94 | 5
Br.CC1(C)NC(N)=NC(=N)N1OCCCc1cccc(C(F)(F)F)c1 | 95 | 95 | 62
CN1CCC(C(=O)N(Cc2ccc(-c3ccc(CNCCc4ccccc4)cn3)cc2)Cc2cccc(F)c2)CC1.O=C(O)C(F)(F)F | 90 | 80 | 30
CC(C)c1cccc(C(C)C)c1NC(=O)NNC(=O)c1ccc(CCN2CCC(c3nc(COCC(F)(F)F)c(-c4ccc(F)cc4)o3)CC2)cc1 | 88 | 34 | 61
Cc1cccc2nc(-c3cccc(-c4cccc(NC(=O)Nc5ccsc5)c4)c3)[nH]c12 | 100 | 41 | 15
O=C(c1cccc(Br)c1)N1CCN(c2ccc([N+](=O)[O-])c(NC3CC3)c2)CC1 | 99 | 100 | 5
CCCCCN1CCC(NC(=O)c2ccc(C(=O)Nc3ccc(C(C)C)cc3)cc2)CC1.O=C(O)C(F)(F)F | 98 | 9 | 41
FC(F)(F)c1ccc2[nH]c(-c3cccc(-c4cccc(CNCCN5CCNCC5)c4)c3)nc2c1.O=C(O)C(F)(F)F | 92 | 18 | 29
O=C(Cc1cccc(Cl)c1)Nc1cccc(-c2c[nH]c3nc(Nc4cccc(O)c4)ncc23)c1.O=C(O)C(F)(F)F | 100 | 74 | 23
CC(=O)Nc1ccc(S(=O)(=O)Nc2ccc(Nc3nc(C)cc(N(C)C)n3)cc2)cc1 | 100 | 22 | 0
CCCc1ccc(NC(=O)c2cccc(CN3CCCN(Cc4cccc(C#N)c4)CC3)c2)cc1.O=C(O)C(F)(F)F | 85 | 0 | 20
CCCCc1cc(NCc2ccncc2)nc(Nc2ccccc2)n1 | 96 | 4 | 0
CCOc1cc(Cc2cnc(N)nc2N)cc(OCC)c1OCCCCC(=O)OC | 95 | 0 | 0
CC(=NNC(S)=Nc1ccccc1Cl)c1ccccn1 | 100 | 99 | 69
CC(=O)Nc1ccc(OCCCCN(Cc2ccccc2C(F)(F)F)c2ccc(C(F)(F)F)c(C#N)c2)c(Cl)c1 | 96 | 96 | 14
Nc1nc(N)c2c(CCc3ccc(Cl)c(Cl)c3)cccc2n1 | 100 | 83 | 51
COc1cc(Nc2ccnc3cc(-c4ccncc4)ccc23)cc(OC)c1OC.Cl | 89 | 39 | 9
Cc1nc(-c2cccc(NC(C)C(=O)Nc3cc(C(F)(F)F)ccc3N3CCOCC3)c2)cs1 (centres undefined) | 82 | 97 | 3
O=C(O)C(F)(F)F.c1cc(-c2ccc(CNC3CC3)cc2)cc(-c2nc3ccccc3[nH]2)c1 | 96 | 8 | 17
O=C(NCCNc1ccnc2cc(Cl)ccc12)c1ccccc1F | 99 | 98 | 30
